# Assay results as given in PubChem BioAssay (Tox21).
# Inconclusive results are not listed. Values without a mark were called inactive. The source made the active and inactive calls. Calls follow the shape of the dose curve; as a rule, active = well fitted cell-killing curve with a large enough effect in the repeat runs; inconclusive = weak or mixed curves; inactive = flat fitted curve, though single readings scatter.
# Experiment: qHTS assay to identify small molecule antagonists of the estrogen related receptor (ERR) signaling pathway from Tox21 library - cell viability counter screen (AID 1224834); also: nearly all actives have a fitted effect of over 30% in size
# Settings: ERR reporter cells viability, CellTiter-Fluor, 17.5 h; series mostly up to 92.4 µM; viability change, negative = cytotoxic: at the top concentration
# Source text: National Center for Advancing Translational Sciences [NCATS]
# NIH Chemical Genomics Center [NCGC]
# U.S. Environmental Protection Agency [EPA]
# National Institutes of Environmental Health Sciences [NIEHS]
# National Toxicology Program [NTP]
# U.S. Food and Drug Administration [FDA]
# Estrogen related receptors (ERRs), the first orphan nuclear receptors discovered, play an important role in the control of cellular energy metabolism. ERRs are required for high-energy production in response to the environmental challenges. ERR-alpha was also identified as an adverse marker for breast cancer progression; ERR-alpha-positive tumors have a poor prognosis. To screen and to identify environmental compounds that perturb the ERR signaling pathways could provide valuable information for potential therapeutic or preventive measures in the treatment of metabolic disease. To differentiate true ERR antagonists or agonist from cytotoxic substances, the assay is multiplexed with cell viability assay.
# Tox21 Assay Protocol Summary:
# The ERR cells were dispensed at 2,000 cells/5 ul/well in 1536-well white plates using a Multidrop dispenser. After the assay plates were incubated at a 37 C/5% CO2 incubator for 6 hours, 23 nL of compounds dissolved in DMSO, positive and negative controls or DMSO only was transferred to the assay plate by a pin tool. The plates were incubated at 37 C for 17.5 hours. 1 ul/well of CellTiter-Fluor reagent was added into the assay plates using a Flying Reagent Dispenser. After 30-minute incubation at 37 C/5% CO2, the fluorescence intensity in the plates was measured using a ViewLux plate reader.
# % is scaled to controls: 0 for no effect and ±100 for the full control effect; potency is read from the fitted curve at half-maximal effect.
Structure (SMILES),"viability change, negative = cytotoxic",Potency
C=CC(C)(O)CC/C=C(/C)CCC=C(C)C (stereo not given),-1.51%,–
C[C@H](N)C(=O)N[C@@H](C)C(=O)NC1[C@H]2CN(c3nc4c(cc3F)c(=O)c(C(=O)O)cn4-c3ccc(F)cc3F)C[C@@H]12 (stereo not given in full),-8.87% [at 42.5 µM],–
O=c1[nH][nH]c2ccccc12,-10.3%,–
C=CCCC,0.43%,–
CCc1ccc2c(c1)C(=O)c1ccccc1C2=O,-6.68%,–
CC(CN=Cc1ccccc1O)N=Cc1ccccc1O (stereo not given),-0.253%,–
CCCOC(C)=O,6.4%,–
CCC1=C(C)CN(C(=O)NCCc2ccc(S(=O)(=O)NC(=O)NC3CCC(C)CC3)cc2)C1=O (stereo not given),1.15% [at 42.5 µM],–
O=C(Nc1ccccc1)c1cc([N+](=O)[O-])ccc1Cl,-9.96%,–
CC1(C)C(=O)NC(=O)N1CO,2.74%,–
Cc1c(-c2cccnc2)c2ccccc2n1CCCCC(=O)O,5.71%,–
NC(=O)c1ccccc1,1.41%,–
COc1ccc(/C(C)=C/C(=O)O)c(OC)c1,1.39% [at 42.5 µM],–
C/C(=C\C(C)CC(C)CC(C)C)C1CC(=O)OC1=O (stereo not given),-2.97%,–
CC(CC(C#N)(c1ccccc1)C(C)C)N(C)C (stereo not given),3.77% [at 42.5 µM],–
O=C(O)c1cccnc1Nc1cccc(C(F)(F)F)c1,0.802% [at 42.5 µM],–
CCOc1cc(OCC)c(C(C)=O)cc1OCC,–,30.1 µM (active)
CC(C)CCCCCCCOC(=O)c1ccc(C(=O)OCCCCCCCC(C)C)c(C(=O)OCCCCCCCC(C)C)c1,0.115%,–
CC(=O)Nc1ccccc1O,-2.93%,–
Cc1c(Nc2ncccc2C(=O)O)cccc1C(F)(F)F,-2.6% [at 42.5 µM],–

Structure (SMILES),"viability change, negative = cytotoxic",Potency
CCCC(=O)OCCC(C)C,-1.04%,–
Nc1ccc(-c2ccc(F)cc2)cc1,-4.19%,–
CO[C@@H]1[C@@H](O[C@@H]2O[C@H](C)[C@@H](O[C@H]3C[C@@](C)(O)[C@@H](O)[C@H](C)O3)[C@H](N(C)C)[C@H]2O)[C@@H](CC=O)C[C@@H](C)[C@@H](O[C@@H]2CC[C@H](N(C)C)[C@@H](C)O2)/C=C/C=C/C[C@@H](C)OC(=O)C[C@H]1OC(C)=O,-14.4% [at 42.5 µM],–
CO[C@@H]1COCC[C@@H]1N[C@@H]1CC[C@@](C(=O)N2CCc3ncc(C(F)(F)F)cc3C2)(C(C)C)C1,6.09%,–
C[C@]12CCC(=O)C=C1[C@@H]1C[C@@H]1[C@H]1[C@@H]3[C@@H]4C[C@@H]4[C@@]4(CCC(=O)O4)[C@@]3(C)CC[C@@H]12,-12.4% [at 42.5 µM],–
CC(COc1ccccc1)NC(C)C(O)c1ccc(O)cc1 (stereo not given),-8.68% [at 42.5 µM],–
CCCCCCCCCCCCCCCCC(=O)O,-2.03% [at 42.5 µM],–
Clc1cccc(C(c2ccc3nc[nH]c3c2)n2ccnc2)c1 (stereo not given),-2.16% [at 42.5 µM],–
Cc1nc2sccn2c(=O)c1CCN1CCC(=C(c2ccc(F)cc2)c2ccc(F)cc2)CC1,1.03% [at 42.5 µM],–
CCCCCCCCCCCCCCCCCCCl,-0.218% [at 8.39 µM],–
CCC(CC)C(=O)O,9.1%,–
CCC(C)CCCC(C)(C)O (stereo not given),0.0537%,–
Nc1nc(Cl)nc2c1ncn2[C@H]1C[C@H](O)[C@@H](CO)O1,0.552%,–
O=C(OCCCCCOC(=O)c1ccccc1)c1ccccc1,7.65%,–
CCCCCCCCCCCCSC#N,1.86%,–
O=C1CCCN1CCO,-5.12%,–
O=C(O)CCc1nc2ccccc2[nH]1,1.43% [at 42.5 µM],–
COc1cc(CNC(=O)CCCC/C=C/C(C)C)ccc1O,-6.23%,–
O=[N+]([O-])c1ccc(Cl)cc1Cl,0.0699%,–
O=C1C=CCCC1,0.429%,–
